# Data reported in PubChem BioAssay (NCATS).
# Several values for one entry are separate records, joined by “and”; a condition that tells them apart may be missing. Identical values can stand only once. Values without a mark were called inactive. Inconclusive results are not listed. Entries that show only a call come without a potency. Activity calls are given as the source filed them. Unless noted, the call rests on the fitted dose curve; in most records, active means well fitted curve in the direction sought with a large enough effect; inconclusive means small, poorly fitted or top-dose-only effect, or another doubt; inactive means no such curve, though single readings can be large; an effect the other way counts as inactive or inconclusive.
# How the values were obtained:
# [1] = target: Guanine nucleotide-binding protein G(i) subunit alpha-1 (Homo sapiens) (UniProt P63096); assay: qHTS Assay for Inhibitors of RGS12 GoLoco Motif Activity (Green Fluorophore) (AID 879);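 further: negative values mean loss of peptide binding seen as reduced polarization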
# Guanine nucleotide-binding protein G(i) subunit alpha-1 (Homo sapiens), sequence (P63096 whole entry, looked up): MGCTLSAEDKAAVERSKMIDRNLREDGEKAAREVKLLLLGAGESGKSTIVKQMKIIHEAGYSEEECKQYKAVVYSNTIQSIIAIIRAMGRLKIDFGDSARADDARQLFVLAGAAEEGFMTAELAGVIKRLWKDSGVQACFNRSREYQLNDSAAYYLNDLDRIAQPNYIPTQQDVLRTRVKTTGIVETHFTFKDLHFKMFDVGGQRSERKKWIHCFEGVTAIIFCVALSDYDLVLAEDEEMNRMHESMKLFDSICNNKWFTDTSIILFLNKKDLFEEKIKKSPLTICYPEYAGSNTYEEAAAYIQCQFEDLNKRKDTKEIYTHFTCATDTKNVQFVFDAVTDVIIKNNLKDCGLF
# Method in brief: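 Fluorescence polarization assay: 50 nM Gαi1 with 10 nM FITC-labeled RGS12 GoLoco peptide in 10 mM Tris pH 7.5, 150 mM NaCl, 0.1 mM GDP, 0.05% NP40, 10 min at room temperature with compound.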
# [2] = qHTS Assay for Identification of Small Molecule Agonists for Thrombopoietin (TPO) Signaling Pathway (AID 917)
# Method in brief: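 IL-3-dependent murine pro-B Ba/F3 cells, stably transfected with human TPO receptor and GpIIb-promoter luciferase, are incubated 24 hrs at 37 C with test compound and 26 pM TPO; luciferase signal is read after 10 min at room temperature.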
# [3] = target: Muscarinic acetylcholine receptor M1 (Rattus norvegicus) (UniProt P08482); assay: qHTS Assay for Antagonists of Acetylcholine Muscarinic M1 Receptor: Kinetic Measurement of Intracellular Calcium Response (AID 943); further: series mostly up to about 35 µM; nearly all actives have a fitted effect of over 75% in size
# Muscarinic acetylcholine receptor M1 (Rattus norvegicus), sequence (P08482 whole entry, looked up): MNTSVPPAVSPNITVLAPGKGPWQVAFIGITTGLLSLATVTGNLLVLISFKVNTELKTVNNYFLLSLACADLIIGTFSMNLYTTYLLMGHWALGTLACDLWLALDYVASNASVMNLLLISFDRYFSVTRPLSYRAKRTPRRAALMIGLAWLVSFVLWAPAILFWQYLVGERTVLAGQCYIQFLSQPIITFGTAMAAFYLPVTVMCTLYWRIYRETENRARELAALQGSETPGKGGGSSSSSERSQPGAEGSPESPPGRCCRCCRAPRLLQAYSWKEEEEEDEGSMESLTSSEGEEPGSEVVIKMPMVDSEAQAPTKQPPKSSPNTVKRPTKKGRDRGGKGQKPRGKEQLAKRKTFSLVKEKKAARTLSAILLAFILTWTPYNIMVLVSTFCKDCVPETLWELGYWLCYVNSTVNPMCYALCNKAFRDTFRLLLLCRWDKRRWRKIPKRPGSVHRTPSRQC
# Method in brief: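 CHO cells expressing rat M1 receptor, Fluo-4 loaded, preincubated 10 min with compound, then stimulated with EC80 carbachol (100 nM final). Kinetic calcium fluorescence over 4 min; response taken as peak over basal signal.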
# [4] = target: Muscarinic acetylcholine receptor M1 (Rattus norvegicus) (UniProt P08482); assay: qHTS Assay for Antagonists of Acetylcholine Muscarinic M1 Receptor: Measurement of IP-One Response (AID 944); further: nearly all actives have a fitted effect of over 75% in size; further: potency means the concentration at half of the fitted maximal effect
# Method in brief: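 CHO cells stably expressing rat M1, pretreated 10 min with compound, then stimulated 30 min with carbachol at EC80 (200 nM) in LiCl-containing buffer pH 7.4; IP1 accumulation read by HTRF competition (665/620 nm).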
# [5] = target: Pyruvate kinase (Leishmania mexicana) (UniProt Q27686); assay: qHTS Validation Assay for Inhibitors of Leishmania Mexicana Pyruvate Kinase (AID 945)
# Pyruvate kinase (Leishmania mexicana), sequence (Q27686 2-499 E452W): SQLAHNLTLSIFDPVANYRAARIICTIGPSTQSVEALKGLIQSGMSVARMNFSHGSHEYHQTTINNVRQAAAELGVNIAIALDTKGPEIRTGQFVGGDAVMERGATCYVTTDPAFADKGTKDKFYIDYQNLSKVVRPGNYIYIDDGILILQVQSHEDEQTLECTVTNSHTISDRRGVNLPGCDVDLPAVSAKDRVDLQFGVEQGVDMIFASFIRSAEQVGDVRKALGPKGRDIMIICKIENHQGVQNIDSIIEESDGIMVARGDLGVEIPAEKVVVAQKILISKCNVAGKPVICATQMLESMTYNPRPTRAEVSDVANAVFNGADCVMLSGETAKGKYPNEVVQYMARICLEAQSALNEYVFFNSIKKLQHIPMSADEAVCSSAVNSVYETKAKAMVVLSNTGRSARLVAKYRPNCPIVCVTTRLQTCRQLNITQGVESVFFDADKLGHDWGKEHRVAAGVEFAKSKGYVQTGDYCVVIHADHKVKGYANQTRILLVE
# Method in brief: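 Pyruvate kinase activity of E451W LmPYK (0.2 nM) was followed as ATP output after 1 h at room temperature with 0.5 mM PEP and 0.1 mM ADP, detected by PKLight luminescence.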
# [6] = Cellular Toxicity (caspase-3) NIH 3T3 (AID 666)
# Method in brief: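 Mouse NIH 3T3 fibroblasts (1000/well) treated 16 h at 37 C; caspase-3/7 activity measured by Caspase-Glo 3/7 luminescence after 20 min. Normalized to DMSO and 100 uM tamoxifen; AC50 from Hill fits.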
# [7] = Cellular Toxicity (caspase-3) Renal Proximal Tubule (AID 667);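 further: cells exposed to compound for 16 hours at 37 °C before detection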
# Method in brief: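 Caspase-Glo 3/7 read-out, rat primary kidney proximal tubule cells. Compound exposure 16 h, 37 °C; detection after 1 h at RT. Activity scaled to DMSO and 10 uM staurosporine.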
# [8] = target: Cytochrome P450 2C9 (Homo sapiens) (UniProt P11712); assay: qHTS Assay for Inhibitors and Substrates of Cytochrome P450 2C9 (AID 883); further: nearly all actives have a fitted effect of over 60% in size
# Cytochrome P450 2C9 (Homo sapiens), sequence (P11712 whole entry, looked up): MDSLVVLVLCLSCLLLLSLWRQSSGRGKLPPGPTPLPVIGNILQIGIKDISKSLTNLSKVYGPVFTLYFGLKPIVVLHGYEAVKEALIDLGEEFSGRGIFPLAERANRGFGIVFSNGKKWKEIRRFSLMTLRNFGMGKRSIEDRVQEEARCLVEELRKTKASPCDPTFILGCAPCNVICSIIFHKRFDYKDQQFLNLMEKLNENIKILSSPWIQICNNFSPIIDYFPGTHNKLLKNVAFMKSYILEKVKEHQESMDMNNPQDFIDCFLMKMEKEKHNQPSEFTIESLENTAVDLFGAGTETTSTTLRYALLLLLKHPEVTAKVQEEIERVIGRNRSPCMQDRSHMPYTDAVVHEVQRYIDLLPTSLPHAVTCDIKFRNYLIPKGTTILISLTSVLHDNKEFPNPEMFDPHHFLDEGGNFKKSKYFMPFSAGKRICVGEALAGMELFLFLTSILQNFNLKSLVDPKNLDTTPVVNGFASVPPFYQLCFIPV
# Method in brief: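 CYP2C9 deoxyluciferin hydroxylation, 37C, 60 min with NADPH regeneration; 10nM enzyme, 100uM Luciferin-H (KM). Glo detection reagent stopped reaction; luminescence normalized to sulphaphenazole (57uM) full inhibition.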
# [9] = target: Cytochrome P450 3A4 (Homo sapiens) (UniProt P08684); assay: qHTS Assay for Inhibitors and Substrates of Cytochrome P450 3A4 (AID 884); further: nearly all actives have a fitted effect of over 50% in size; further: potency means the concentration at half of the fitted maximal effect
# Cytochrome P450 3A4 (Homo sapiens), sequence (P08684 whole entry, looked up): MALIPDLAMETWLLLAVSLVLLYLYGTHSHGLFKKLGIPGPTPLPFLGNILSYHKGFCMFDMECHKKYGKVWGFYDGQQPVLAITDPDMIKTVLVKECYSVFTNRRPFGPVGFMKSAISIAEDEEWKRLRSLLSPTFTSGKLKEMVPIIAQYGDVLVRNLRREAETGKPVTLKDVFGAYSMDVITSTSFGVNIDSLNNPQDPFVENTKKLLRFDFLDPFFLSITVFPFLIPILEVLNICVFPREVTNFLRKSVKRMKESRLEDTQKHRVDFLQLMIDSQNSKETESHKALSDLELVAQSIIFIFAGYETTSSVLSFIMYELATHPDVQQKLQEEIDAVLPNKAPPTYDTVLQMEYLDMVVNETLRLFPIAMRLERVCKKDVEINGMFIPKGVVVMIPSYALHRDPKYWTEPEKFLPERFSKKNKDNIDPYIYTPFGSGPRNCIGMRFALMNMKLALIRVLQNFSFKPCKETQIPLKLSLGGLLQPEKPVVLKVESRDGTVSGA
# Method in brief: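 20 nM human CYP3A4 with 25 uM Luciferin-PPXE (at KM) in 200 mM KPO4, preincubated 10 min with compound; NADPH regeneration started a 60 min RT reaction. Luciferin detected by luminescence, normalized to 57 uM ketoconazole as full inhibition.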
# [10] = target: Cytochrome P450 2D6 (Homo sapiens) (UniProt P10635); assay: qHTS Assay for Inhibitors and Substrates of Cytochrome P450 2D6 (AID 891); further: nearly all actives have a fitted effect of over 60% in size; further: potency means the concentration at half of the fitted maximal effect
# Cytochrome P450 2D6 (Homo sapiens), sequence (P10635 whole entry, looked up): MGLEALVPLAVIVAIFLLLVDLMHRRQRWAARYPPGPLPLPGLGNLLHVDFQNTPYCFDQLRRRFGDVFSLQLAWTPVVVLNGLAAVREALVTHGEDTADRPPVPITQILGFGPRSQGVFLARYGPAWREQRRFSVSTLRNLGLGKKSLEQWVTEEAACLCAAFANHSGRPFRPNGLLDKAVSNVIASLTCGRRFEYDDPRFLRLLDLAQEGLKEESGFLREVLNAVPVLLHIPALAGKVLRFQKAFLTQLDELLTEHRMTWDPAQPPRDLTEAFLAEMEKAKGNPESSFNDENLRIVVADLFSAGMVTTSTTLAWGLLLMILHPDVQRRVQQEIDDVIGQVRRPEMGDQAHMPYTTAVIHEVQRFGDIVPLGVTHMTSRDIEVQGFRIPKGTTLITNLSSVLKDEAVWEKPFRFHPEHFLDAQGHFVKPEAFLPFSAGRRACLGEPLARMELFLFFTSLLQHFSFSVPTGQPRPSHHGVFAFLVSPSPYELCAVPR
# Method in brief: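 Human CYP2D6 (5 nM) with 30 uM Luciferin-ME EGE (at Km) in 100 mM KPO4, compound preincubated 10 min, then NADPH regeneration system for 60 min at room temperature. Luciferin read by luminescence; normalized to 1.43 uM quinidine.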
# [11] = target: Cytochrome P450 2C19 (Homo sapiens) (UniProt P33261); assay: qHTS Assay for Inhibitors and Substrates of Cytochrome P450 2C19 (AID 899); further: nearly all actives have a fitted effect of over 60% in size; further: potency means the concentration at half of the fitted maximal effect
# Cytochrome P450 2C19 (Homo sapiens), sequence (P33261 whole entry, looked up): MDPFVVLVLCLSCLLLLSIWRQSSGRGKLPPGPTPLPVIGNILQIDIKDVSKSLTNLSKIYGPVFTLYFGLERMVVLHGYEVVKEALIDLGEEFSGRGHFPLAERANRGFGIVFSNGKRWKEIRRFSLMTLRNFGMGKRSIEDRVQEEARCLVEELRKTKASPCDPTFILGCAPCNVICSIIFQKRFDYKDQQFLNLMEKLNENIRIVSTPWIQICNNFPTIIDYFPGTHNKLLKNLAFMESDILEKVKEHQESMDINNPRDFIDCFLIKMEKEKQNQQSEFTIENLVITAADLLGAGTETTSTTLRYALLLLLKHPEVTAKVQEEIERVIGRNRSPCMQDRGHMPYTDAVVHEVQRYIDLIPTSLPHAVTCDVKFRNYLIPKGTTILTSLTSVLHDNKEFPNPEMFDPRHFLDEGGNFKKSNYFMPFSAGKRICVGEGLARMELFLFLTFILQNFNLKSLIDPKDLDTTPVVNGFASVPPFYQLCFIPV
# Method in brief: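 In 50mM KPO4, the reaction held 5nM enzyme and KM-level (10uM) Luciferin-H EGE; it ran 60 min at 37C after NADPH regeneration and a 10 min compound preincubation. Luminescence values were scaled to 57uM ketoconazole as complete inhibition.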
# [12] = Confirmation and Secondary Assay for Modulators of Hemoglobin Beta Chain Splicing at IVS2 654 locus (AID 910);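 further: per-well total GFP intensity by laser scanning cytometry after 2-day treatment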
# Method in brief: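 HeLa cells stably carrying EGFP interrupted by mutant beta-globin IVS2-654 intron (CMV-driven) were treated with compound for 2 days at 37C; corrected splicing was scored as total peak GFP intensity per well (488 nm excitation, 500-520 nm emission).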
# [13] = Cell Viability - LYMP2-001 (AID 921);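 further: series mostly up to about 92 µM; cells exposed to compound for 24 h at 37 °C; nearly all actives have a fitted effect of over 70% in size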
# Method in brief: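 A lymphoblastoid cell line of human origin was treated with library compounds across a concentration series for 24 hours, and viable cell number was estimated from ATP-driven luciferase light output. Hill modeling gave AC50.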
# [14] = Confirmation and Secondary Assay for Modulators of Hemoglobin Beta Chain Splicing at IVS2 705 locus (AID 930);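 further: HeLa cells stably expressing the EGFP-705 splicing reporter; GFP fluorescence per well restored by corrected splicing of the IVS2-705 intron in EGFP; series mostly up to about 46 µM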
# Method in brief: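 Assay measures total GFP intensity per well in HeLa EGFP-705 cells after 2 days with compound; mis-splicing normally truncates EGFP, so fluorescence indicates corrected splicing.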
# [15] = MultiTox-Fluor Cytotoxicity Assay - LYMP1-001 - Dead Cells (AID 946)
# Method in brief: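 LYMP1-001 lymphoblastoid cells (2500/well) treated 16 h at 37 C. Dead-cell protease cleavage of bis-AAF-R110 read at Ex/Em 485/520. Normalized to DMSO and 15 uM tetraoctylammonium bromide; AC50 from Hill fits.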
# [16] = MultiTox-Fluor Cytotoxicity Assay - LYMP1-001 - Live Cells (AID 947)
# [17] = Cell Viability - LYMP1-002 - Assay at 16 hr (AID 948)
# Method in brief: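 In this qHTS, lymphoblastoid LYMP1-002 cells (human) receive compounds for 16 hr at 37 C. Viability is taken from CellTiter-Glo ATP luminescence, and AC50 derives from standard Hill fits.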
# [18] = target: Cytochrome P450 3A4 (Homo sapiens) (UniProt P08684); assay: qHTS Assay for Activators of Cytochrome P450 3A4 (AID 885); further: nearly all actives have a fitted effect of over 65% in size
# Method in brief: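 Human CYP3A4 (20 nM) with Luciferin-PPXE at 25 uM (its KM) in 200 mM KPO4; 10 min compound preincubation, then NADPH regeneration and 60 min reaction at RT. Luciferin read by luminescence; normalized to 57 uM ketoconazole full inhibition.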
# [19] = qHTS Assay for Identification of Small Molecule Antagonists for NFkB Signaling Pathway (AID 895; active means well fitted inhibition curve with a large enough effect in the signal ratio, with a control signal flat, not every such curve was filed as active; the % refers to the signal ratio)
# Method in brief: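 NFkB-bla ME-180 cervical carcinoma cells with beta-lactamase reporter under NFkB response element; compounds added, then TNF alpha at 10 pM final (EC50), 5 h at 37 C. LiveBLAzer substrate 2 h, room temperature; emission 460/530 nm at 405 nm excitation.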
# [20] = qHTS Assay for Identification of Small Molecule Agonists for Hypoxia Response Element Signaling Pathway (AID 914; active means well fitted activation curve with a large enough effect in the signal ratio, with a control signal flat, not every such curve was filed as active; the % refers to the signal ratio); settings: ME-180 (cervical carcinoma) HRE-bla reporter, beta-lactamase ratio, CoCl2, 17 h; active compounds read high
# Method in brief: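 Compounds in a titration series were added to ME-180 reporter cells alongside an EC50 level of CoCl2. After 17 hours, beta-lactamase activity was read as the 460nm/530nm emission ratio of CCF4, giving AC50 values.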
smiles,measurement,setting,value
CCCCC/C=C\C/C=C\C/C=C\C/C=C\CCCC(=O)NCC(=O)O,outcome,[1],inactive
same,outcome,[2],inactive
same,outcome,[3],inactive
same,Potency,[4],inactive
same,outcome,[5],inactive
O=P1(N(CCCl)CCCl)NCCCO1 (stereo not drawn),outcome,[6],inactive
same,outcome,[7],inactive
same,outcome,[1],inactive
same,outcome,[8],inactive
same,Potency,[9],inactive
same,Potency,[10],inactive
same,Potency,[11],inactive
same,outcome,[12],inactive
same,outcome,[2],inactive
same,outcome,[13],inactive
same,outcome,[14],inactive
same,outcome,[5],inactive
same,outcome,[15],inactive
same,outcome,[16],inactive
same,outcome,[17],inactive
CCOC(=O)CC(SP(=S)(OC)OC)C(=O)OCC (stereo not drawn),outcome,[6],inactive
same,outcome,[7],inactive
same,outcome,[18],inactive
same,outcome,[13],inactive
same,outcome,[15],inactive
same,outcome,[16],inactive
same,outcome,[17],inactive
O=c1[nH]oc2c1CCNC2,outcome,[1],inactive
same,outcome,[8],inactive
same,Potency,[9],inactive
same,Potency,[19],inactive
same,outcome,[12],inactive
same,outcome,[2],inactive
same,outcome,[14],inactive
same,outcome,[3],inactive
same,Potency,[4],inactive
same,outcome,[5],inactive
Clc1ccc(C(c2ccc(Cl)cc2)C(Cl)(Cl)Cl)cc1,outcome,[6],inactive
same,outcome,[7],inactive
same,Potency,[9],inactive
same,outcome,[12],inactive
same,outcome,[13],inactive
same,outcome,[14],inactive
same,outcome,[15],inactive
same,outcome,[16],inactive
same,outcome,[17],inactive
C[C@]12CCC(=O)C=C1CC[C@@H]1[C@@H]2CC[C@]2(C)C(=O)CC[C@@H]12,outcome,[6],inactive
same,outcome,[7],inactive
same,outcome,[1],inactive
same,Potency,[9],inactive
same,outcome,[2],inactive
same,outcome,[13],inactive
same,outcome,[3],inactive
same,Potency,[4],inactive
same,outcome,[5],inactive
same,outcome,[15],inactive
same,outcome,[16],inactive
same,outcome,[17],inactive
O=C(CCCN1CCC2(CC1)C(=O)NCN2c1ccccc1)c1ccc(F)cc1,outcome,[1],inactive
same,outcome,[18],inactive
same,Potency,[10],2.51 µM (active) and 1.58 µM (active)
same,Potency,[19],inactive
same,Potency,[11],6.31 µM (active)
same,outcome,[12],inactive
same,outcome,[2],inactive
same,outcome,[14],inactive
same,outcome,[3],inactive
same,outcome,[5],inactive
C[C@]1(O)CC[C@H]2[C@@H]3CCC4=CC(=O)CC[C@]4(C)[C@@]3(F)[C@@H](O)C[C@@]21C,outcome,[6],inactive
same,outcome,[7],inactive
same,Potency,[9],inactive
same,outcome,[13],inactive
same,outcome,[15],inactive
same,outcome,[16],inactive
same,outcome,[17],inactive
Cn1c(=O)c2[nH]cnc2n(C)c1=O,Potency,[11],inactive
O=C1c2ccccc2C(=O)c2ccccc21,Potency,[9],inactive
same,outcome,[12],inactive
same,outcome,[14],inactive
NC(=O)c1cc([N+](=O)[O-])cc([N+](=O)[O-])c1,Potency,[9],7.94 µM (active)
same,outcome,[18],inactive
same,outcome,[12],inactive
same,outcome,[14],inactive
C=CCc1ccc(O)c(OC)c1,outcome,[18],inactive
Cc1ncsc1CCCl,Potency,[11],7.94 µM (active)
CCCCCCNC(=O)n1cc(F)c(=O)[nH]c1=O,Potency,[9],20 µM (active)
same,outcome,[18],inactive
CCC1(c2ccc(N)cc2)CCC(=O)NC1=O (stereo not drawn),outcome,[18],inactive
same,outcome,[12],inactive
same,outcome,[14],inactive
NC(=O)CS(=O)C(c1ccccc1)c1ccccc1 (stereo not drawn),Potency,[9],inactive
same,outcome,[12],inactive
same,outcome,[14],inactive
CC(C)N(CCC(C(N)=O)(c1ccccc1)c1ccccn1)C(C)C (stereo not drawn),outcome,[12],inactive
same,outcome,[14],inactive
CCOP(=S)(OCC)Oc1ccc2c(C)c(Cl)c(=O)oc2c1,outcome,[18],inactive
same,outcome,[12],inactive
same,outcome,[14],inactive
c1ccc2c(c1)sc1ccccc12,Potency,[9],inactive
same,outcome,[12],inactive
same,outcome,[14],inactive
CC(NC(C)(C)C)C(=O)c1cccc(Cl)c1 (stereo not drawn),Potency,[9],inactive
same,outcome,[12],inactive
same,outcome,[14],inactive
C=CCN1C[C@H](C)N([C@H](c2ccc(C(=O)N(CC)CC)cc2)c2cccc(OC)c2)C[C@H]1C,Potency,[10],1.58 µM (active)
Nc1ccc(O)cc1,outcome,[18],inactive
CCC1(CC)C(=O)C=CNC1=O,Potency,[9],inactive
same,outcome,[12],inactive
same,activation,[20],-12.7%
same,outcome,[14],inactive
COc1c2c(cc3c1OCO3)CCN(C)C2,Potency,[10],3.98 µM (active)
same,activation,[20],-5.25%
COc1ccc2c(c1)C13CCCC[C@@H]1C(C2)N(C)CC3 (stereo partly drawn),Potency,[10],3.98 µM (active)
CC(=O)N1CCN(c2ccc(OC[C@H]3CO[C@](Cn4ccnc4)(c4ccc(Cl)cc4Cl)O3)cc2)CC1,Potency,[4],8.91 µM (active)
COc1cc(-c2ccc(=O)[nH]n2)ccc1OC(F)F,outcome,[8],inactive
CNC(C)(C)Cc1ccccc1,Potency,[9],inactive
same,outcome,[12],inactive
same,outcome,[14],inactive
O=c1oc2ccccc2c(O)c1Cc1c(O)c2ccccc2oc1=O,outcome,[12],inactive
same,outcome,[14],inactive
CC(C)(C)NCC(O)c1ccccc1Cl (stereo not drawn),Potency,[9],inactive
same,outcome,[12],inactive
same,outcome,[14],inactive
